According to PubChem BioAssay (EPA / NIEHS):
The source made the active and inactive calls. The calls were made as follows: active = hit-call score of the fitted dose curve at least 0.9, where 1 is the maximum; inactive = score below 0.9.

Assays:
[1] = CEETOX_H295R_OHPROG: CeeTox H295R High-throughput Steroidogenesis Assay for OH-Progesterone (OHPROG) (AID 2283435); conditions: actives raise or lower the signal
Procedure, shortened: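 H295R adrenal cells prestimulated 48 h with 10 uM forskolin, then exposed 48 h to chemical (0.1% DMSO final). 17alpha-hydroxyprogesterone in medium quantified by HPLC-MS/MS; bidirectional fit versus DMSO, with MTT viability measured in the same wells.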

[2] = CEETOX_H295R_CORTIC: CeeTox H295R High-throughput Steroidogenesis Assay for Corticosterone (CORTIC) (AID 2283437); conditions: actives raise or lower the signal;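 also: corticosterone secreted into medium quantified by mass spectrometry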
Procedure, shortened: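 H295R adrenal cells prestimulated 48 hours with 10 uM forskolin, then exposed 48 hours to chemical in 0.1% DMSO. Corticosterone in medium measured by HPLC-MS/MS after MTBE extraction; MTT viability in the same wells; bidirectional fit versus DMSO.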

[3] = CEETOX_H295R_CORTISOL: CeeTox H295R High-throughput Steroidogenesis Assay for Cortisol (AID 2283438); conditions: actives raise or lower the signal;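 also: cortisol secreted into medium quantified by LC-MS/MS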
Procedure, shortened: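 Forskolin-primed H295R cells (10 uM, 48 h) treated 48 h with test chemical in 0.1% DMSO. Cortisol in medium quantified by MTBE extraction and HPLC-MS/MS; bidirectional fit vs DMSO, MTT viability in same wells.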

[4] = CEETOX_H295R_DOC: CeeTox H295R High-throughput Steroidogenesis Assay for DOC (AID 2283439); conditions: actives raise or lower the signal
Procedure, shortened: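 H295R cells prestimulated 48 h with 10 uM forskolin, then exposed 48 h to test chemical (0.1% DMSO final). Medium 11-deoxycorticosterone measured by HPLC-MS/MS after MTBE extraction; bidirectional fit vs DMSO, viability checked by MTT in same wells.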

[5] = CEETOX_H295R_ESTRADIOL: CeeTox H295R High-throughput Steroidogenesis Assay for Estradiol (AID 2283440); conditions: actives raise or lower the signal;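 also: estradiol secreted into medium quantified by LC-MS/MS after dansyl derivatisation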
Procedure, shortened: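 Estradiol secreted into the medium was measured by tandem mass spectrometry after liquid-liquid extraction and dansylation. Human H295R cells had been forskolin-primed (10 uM, 48 h) before a 48 h chemical exposure with 0.1% DMSO.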

[6] = CEETOX_H295R_ESTRONE: CeeTox H295R High-throughput Steroidogenesis Assay for Estrone (AID 2283441); conditions: actives raise or lower the signal;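 also: estrone secreted into medium measured by LC-MS/MS after dansyl derivatization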;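 as to AC50: human adrenal H295R cells prestimulated with forskolin for two days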
Procedure, shortened: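 H295R cells prestimulated 48 h with 10 uM forskolin, then exposed 48 h to chemicals in 0.1% DMSO final; estrone in medium extracted with MTBE, dansyl-derivatized, quantified by HPLC-MS/MS; bidirectional fitting versus DMSO, viability by MTT.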

[7] = CEETOX_H295R_PROG: CeeTox H295R High-throughput Steroidogenesis Assay for Progesterone (PROG) (AID 2283442); conditions: actives raise or lower the signal;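 as to AC50: human H295R adrenal cells primed with 10 µM forskolin before dosing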
Procedure, shortened: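 Steps: seed H295R cells and let them adhere overnight; prime 48 h with 10 uM forskolin; dose with compound in DMSO at 0.1% final for 48 h; extract medium steroids with MTBE; measure progesterone by LC-MS/MS. MTT viability was run in the same wells.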

[8] = read-out: Tumor necrosis factor receptor superfamily member 6 (Homo sapiens) (UniProt P25445); experiment: LTEA_HepaRG_FAS: Life Technologies and Expression Analysis (LTEA) Assay for Fas cell surface death receptor (FAS) using HepaRG (AID 2283447); conditions: mRNA level, 48 h; actives raise or lower the signal
Procedure, shortened: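 Differentiated HepaRG cells in serum-free induction medium were exposed 48 h to 8 half-log concentrations up to 100 uM in 0.5% DMSO, in duplicate. FAS mRNA was measured by qRT-PCR normalised to ACTB, GAPDH and POLR2A; bidirectional fit versus DMSO.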

[9] = read-out: Fatty acid synthase (Homo sapiens) (UniProt P49327); experiment: LTEA_HepaRG_FASN: Life Technologies and Expression Analysis (LTEA) Assay for Fatty Acid Synthase (FASN) using HepaRG (AID 2283448); conditions: mRNA level, 48 h; actives raise or lower the signal;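 as to AC50: differentiated human HepaRG liver cells in serum-free induction medium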
Procedure, shortened: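 Differentiated HepaRG cells in serum-free induction medium exposed 48 h in duplicate to eight half-log concentrations, top 100 uM, 0.5% DMSO. FASN mRNA by qRT-PCR normalised to ACTB, GAPDH, POLR2A; bidirectional fit versus DMSO.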

[10] = CEETOX_H295R_ANDR: CeeTox H295R High-throughput Steroidogenesis Assay for Androstenedione (ANDR) (AID 2283436); conditions: actives raise or lower the signal
Procedure, shortened: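 H295R cells, following OECD 456 with minor changes, exposed to chemicals for 48 h. Androstenedione in the medium was quantified by HPLC-MS/MS after MTBE extraction. Fitting was bidirectional versus DMSO; chemicals were diluted until MTT viability was ≥70%.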

Measured: AC50

Fatty acid synthase (Homo sapiens), sequence (P49327 whole entry, looked up): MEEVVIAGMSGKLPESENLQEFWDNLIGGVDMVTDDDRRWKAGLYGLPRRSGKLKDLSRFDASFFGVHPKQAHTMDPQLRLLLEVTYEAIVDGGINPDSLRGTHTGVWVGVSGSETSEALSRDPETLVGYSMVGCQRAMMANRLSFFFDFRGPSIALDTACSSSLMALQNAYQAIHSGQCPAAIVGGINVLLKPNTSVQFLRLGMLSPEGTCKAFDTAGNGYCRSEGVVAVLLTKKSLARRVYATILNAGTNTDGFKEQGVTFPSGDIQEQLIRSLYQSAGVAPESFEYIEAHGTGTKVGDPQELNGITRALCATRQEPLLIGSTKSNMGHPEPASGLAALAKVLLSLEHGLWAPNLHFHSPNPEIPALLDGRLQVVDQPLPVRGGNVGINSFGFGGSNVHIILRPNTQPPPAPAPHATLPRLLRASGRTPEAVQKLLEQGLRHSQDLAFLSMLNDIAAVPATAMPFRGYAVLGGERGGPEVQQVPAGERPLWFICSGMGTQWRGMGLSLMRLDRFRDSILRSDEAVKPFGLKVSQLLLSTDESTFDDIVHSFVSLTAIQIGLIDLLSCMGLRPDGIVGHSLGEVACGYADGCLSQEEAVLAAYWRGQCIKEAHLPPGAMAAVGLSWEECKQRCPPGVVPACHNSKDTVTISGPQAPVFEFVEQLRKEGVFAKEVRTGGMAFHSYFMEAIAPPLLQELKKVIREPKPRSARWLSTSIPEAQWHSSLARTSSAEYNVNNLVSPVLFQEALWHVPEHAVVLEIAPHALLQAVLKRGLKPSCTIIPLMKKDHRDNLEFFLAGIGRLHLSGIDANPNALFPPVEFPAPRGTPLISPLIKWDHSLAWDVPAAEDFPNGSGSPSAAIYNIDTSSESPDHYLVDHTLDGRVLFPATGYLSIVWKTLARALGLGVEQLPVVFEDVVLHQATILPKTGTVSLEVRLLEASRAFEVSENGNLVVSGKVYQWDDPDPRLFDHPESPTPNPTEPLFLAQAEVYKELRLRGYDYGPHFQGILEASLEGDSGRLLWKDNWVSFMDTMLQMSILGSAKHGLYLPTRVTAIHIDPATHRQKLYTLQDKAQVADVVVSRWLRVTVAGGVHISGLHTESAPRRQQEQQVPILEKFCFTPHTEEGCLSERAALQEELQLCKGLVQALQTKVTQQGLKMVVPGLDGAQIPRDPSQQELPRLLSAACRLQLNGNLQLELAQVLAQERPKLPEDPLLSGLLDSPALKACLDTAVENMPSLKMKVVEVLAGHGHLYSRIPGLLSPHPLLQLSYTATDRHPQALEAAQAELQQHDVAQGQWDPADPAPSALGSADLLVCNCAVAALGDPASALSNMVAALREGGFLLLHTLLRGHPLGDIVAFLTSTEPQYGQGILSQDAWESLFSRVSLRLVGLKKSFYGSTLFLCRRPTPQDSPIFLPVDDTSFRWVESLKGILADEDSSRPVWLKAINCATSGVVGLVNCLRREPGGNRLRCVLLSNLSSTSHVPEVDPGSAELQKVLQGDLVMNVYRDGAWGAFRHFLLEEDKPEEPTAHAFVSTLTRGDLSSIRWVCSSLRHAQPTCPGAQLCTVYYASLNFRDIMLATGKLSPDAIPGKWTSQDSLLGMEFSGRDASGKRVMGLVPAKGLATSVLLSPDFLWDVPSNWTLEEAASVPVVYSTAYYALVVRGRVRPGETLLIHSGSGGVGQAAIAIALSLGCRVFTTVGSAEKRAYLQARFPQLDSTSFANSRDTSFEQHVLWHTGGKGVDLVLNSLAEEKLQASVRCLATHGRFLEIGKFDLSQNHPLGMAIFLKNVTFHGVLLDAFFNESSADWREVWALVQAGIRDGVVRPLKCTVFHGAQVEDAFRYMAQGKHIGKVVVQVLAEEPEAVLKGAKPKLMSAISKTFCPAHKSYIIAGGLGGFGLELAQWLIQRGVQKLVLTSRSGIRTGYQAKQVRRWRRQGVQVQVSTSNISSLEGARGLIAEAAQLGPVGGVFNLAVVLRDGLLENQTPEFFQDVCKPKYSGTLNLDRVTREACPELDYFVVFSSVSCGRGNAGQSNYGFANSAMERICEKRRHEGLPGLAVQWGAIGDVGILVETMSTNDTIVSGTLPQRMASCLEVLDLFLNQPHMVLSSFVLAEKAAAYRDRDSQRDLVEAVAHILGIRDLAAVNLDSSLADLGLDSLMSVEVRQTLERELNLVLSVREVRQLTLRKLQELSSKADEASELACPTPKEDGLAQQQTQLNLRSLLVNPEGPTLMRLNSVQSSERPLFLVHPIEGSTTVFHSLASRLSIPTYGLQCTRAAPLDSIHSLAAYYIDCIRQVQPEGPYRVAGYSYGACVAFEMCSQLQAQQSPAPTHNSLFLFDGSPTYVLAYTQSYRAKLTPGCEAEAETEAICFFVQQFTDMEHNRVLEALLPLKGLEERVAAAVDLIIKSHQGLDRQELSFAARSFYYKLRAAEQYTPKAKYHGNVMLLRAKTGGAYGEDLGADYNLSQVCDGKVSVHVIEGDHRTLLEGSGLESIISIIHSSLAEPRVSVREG

Nc1cnn(-c2ccccc2)c(=O)c1Cl
not listed: [10]
inactive: all other assays above

CC(C)(C)C(=O)C(Oc1ccc(Cl)cc1)n1cncn1 (centres undefined)
active: [1] 21 µM | [3] 21.2 µM | [5] 21.7 µM | [6] 41.2 µM | [7] 3.12 µM | [9] 50 µM
inactive: [2] | [4] | [8]

COCC(=O)N(c1c(C)cccc1C)C(C)C(=O)OC (centres undefined)
inactive: [1] | [5] | [6] | [7] | [8] | [9]

CCC(C)n1c(=O)[nH]c(C)c(Br)c1=O (centres undefined)
inactive: [1] | [5] | [6] | [7] | [8]
active: [9] 14.1 µM

N#CN=C1SCCN1Cc1ccc(Cl)nc1
not listed: [5] | [6] | [10]
inactive: all other assays above

CCCC(=NOCC)C1=C(O)CC(CC(C)SCC)CC1=O (centres undefined)
active: [6] 0.554 µM
not listed: [10]
inactive: all other assays above

CCOc1cc(C(C)(C)C)ccc1C1COC(c2c(F)cccc2F)=N1 (centres undefined)
inactive: [1] | [10] | [6] | [8] | [9]

CCOC(=O)C(C)OC(=O)c1cc(Oc2ccc(C(F)(F)F)cc2Cl)ccc1[N+](=O)[O-] (centres undefined)
active: [9] 35.1 µM
not listed: [10]
inactive: all other assays above

COP(=S)(OC)Oc1ccc([N+](=O)[O-])c(C)c1
active: [1] 2.22 µM | [4] 2.48 µM | [7] 2.59 µM
not listed: [10]
inactive: all other assays above
